Calls of active or inactive are those of the source.

For the first assay, the target named is Albumin (Bos taurus) (UniProt P02769). As to the kind of experiment: compounds binding labelled BSA control protein – biochemical, small-molecule microarray, Alexa647 label, 635/667 nm fluorescence, artefact control for SMM control protein annotation, profiling panel (AID 1118).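 Further: score merges 667 nm emission intensity and signal-to-noise per printed compound spot.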 The settings on record: BSA-A647 binding, fluorescence 635 nm, higher = more signal.
Sequence of Albumin (Bos taurus) (P02769 whole entry, looked up): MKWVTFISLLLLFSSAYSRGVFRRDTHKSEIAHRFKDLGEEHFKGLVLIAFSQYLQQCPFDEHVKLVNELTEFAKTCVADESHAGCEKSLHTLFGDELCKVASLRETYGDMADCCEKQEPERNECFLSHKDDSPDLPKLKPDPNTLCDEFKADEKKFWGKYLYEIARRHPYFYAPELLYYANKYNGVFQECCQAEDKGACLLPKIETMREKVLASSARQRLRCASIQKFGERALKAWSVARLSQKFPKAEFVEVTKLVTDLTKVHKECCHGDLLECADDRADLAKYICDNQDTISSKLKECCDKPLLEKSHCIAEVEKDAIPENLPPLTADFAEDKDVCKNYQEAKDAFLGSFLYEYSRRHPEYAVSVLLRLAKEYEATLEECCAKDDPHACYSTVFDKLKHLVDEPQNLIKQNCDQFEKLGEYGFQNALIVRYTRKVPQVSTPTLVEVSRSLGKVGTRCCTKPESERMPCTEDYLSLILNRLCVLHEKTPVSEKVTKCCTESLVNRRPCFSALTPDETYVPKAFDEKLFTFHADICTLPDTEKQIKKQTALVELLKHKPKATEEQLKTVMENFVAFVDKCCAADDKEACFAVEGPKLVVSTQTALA
`COc1ccccc1CN1C(=O)c2ccccc2[C@@]2(Cc3ccccc3N(CC(F)(F)F)C2=O)[C@@H]1c1ccc(CO)cc1` showed a composite z-score of -0.826.

The compound `CC(C)(C)OC(=O)CC[C@]1(C(=O)NCc2ccccc2)N=C(c2ccc(OCCCO)cc2)O[C@H]1c1ccccc1CN=[N+]=[N-]` showed a composite z-score of 0.75.

With `O=C(NCC(F)(F)F)[C@@H]1c2ccccc2C(=O)N(Cc2ccc(OC(F)(F)F)cc2)[C@H]1c1ccc(CO)cc1`, the composite z-score turned out to be 0.0667.

Turning to `COc1ccc([Si](C)(C)[C@H]2[C@H](CCn3cc([C@H](O)c4ccccc4)nn3)O[C@@]3(C(=O)N(Cc4ccc(N5C(=O)c6cccc7cccc5c67)cc4)c4ccccc43)[C@@H]2C)cc1`, the composite z-score is -0.601.

Take `CCCCCCc1nc(C2CC2)cc2c1[Si](C(C)C)(C(C)C)O[C@H]2c1ccccc1`: the composite z-score is -0.948.

Compound `COc1cc2c(cc1OC)CN(C(=O)[C@@H]1[C@H]3C(=O)O[C@H](c4ccccc4)[C@H](c4ccccc4)N3[C@H](c3ccc(OCCO)cc3)[C@@]13C(=O)Nc1ccccc13)CC2` returned a composite z-score of 0.299.

With `CCOC(=O)C[C@H]1[C@H](OC(=O)c2ccc(C(=O)c3ccccc3)cc2)[C@@H](NC(=O)Cc2ccc(OC)cc2)c2cc(OCCCO)ccc2N1C(=O)c1ccccc1`, the composite z-score is 0.585.

The compound `Cc1cc(C)c(C(O)C2C=CC3C(=O)NC(=O)C3N2Nc2ccc(Cl)cc2Cl)c(C)c1` (stereo not drawn) yielded a composite z-score of 0.961.

Test system in another assay: not listed separately
As to the kind of experiment: probe aXIP binding to arrayed compounds – biochemical, NeuroSMM set, 635/667 nm fluorescence, primary screen (AID 1119).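 Further: probe is the protein aXip251-270 applied at 1 µg/mL to compound-printed slides; binding of probe to printed compounds measured as 667 nm fluorescence plus signal to noise.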 As to conditions: small-molecule microarray, higher = more signal, called active from +8 up or from −8 down.
In the case of `COC(=O)c1c2oc(c1C(=O)OC)C(=O)N(Cc1ccccc1)Cc1cn(nn1)C[C@H](Cc1ccccc1)NC(=O)N[C@H](CO)CC2`, the composite Z-score is 0.535 (inactive).

For `O=C1O[C@H](c2ccccc2)[C@H](c2ccccc2)N2[C@H]1[C@@H](C(=O)Nc1nc3ccccc3s1)[C@]1(C(=O)Nc3ccc(C#CC4(O)CCCCCC4)cc31)[C@H]2c1ccccc1OCCO`, the composite Z-score is -0.305 (inactive).

As for `O=C1O[C@@H](c2ccccc2)[C@@H](c2ccccc2)N2[C@@H](c3ccccc3OCCO)[C@]3(C(=O)Nc4ccc(C#CCCO)cc43)[C@@H](C(=O)N3CCCCCCC3)[C@H]12`, the composite Z-score was 10.6 (active).

Consider `CC(C)N1CC=CC23O[C@@H]4C=CCOC(=O)[C@@H]4[C@H]2C(=O)N(CCCO)[C@@H]3C1=O` (stereo partly drawn), for which the composite Z-score was 2.17 (inactive).

For `COc1ccc([Si](C)(C)[C@@H]2[C@@H](CC(=O)N(CCO)Cc3ccccc3)O[C@]3(C(=O)N(Cc4cccc(N5CCOC5=O)c4)c4ccccc43)[C@H]2C)cc1`, the composite Z-score is 1.28 (inactive).

Turning to `COC(=O)[C@@]1(Cc2ccc(F)cc2)[C@H]2c3cc(C(=O)N4CCCC4)n(CCN4CNCC4=O)c3C[C@H]2CN1C(=O)c1ccccc1`, the composite Z-score is -0.476 (inactive).

Turning to `C=C[C@@H](COC(C)=O)N(C(=O)OC(C)(C)C)S(=O)(=O)c1ccc(Br)cc1`, the composite Z-score was 0.388 (inactive).

As for `CN(C)C(=O)[C@]1(CCS(=O)(=O)c2ccccc2)N=C(c2ccc(OCCCO)cc2)O[C@@H]1c1ccccc1N=[N+]=[N-]`, the composite Z-score is -0.0275 (inactive).

As to `O=C1NC(=O)C2C1C=CC(C(O)c1ccco1)N2Nc1ccccn1` (stereo not drawn), the composite Z-score is 0.0674 (inactive).

As to `C=CC[C@]1(C(=O)NCCN2CCOCC2)N=C(c2ccc(OCCCO)cc2)O[C@H]1c1ccccc1CN=[N+]=[N-]`, the composite Z-score is 0.363 (inactive).

Take `CCOC(=O)C[C@H]1[C@H](OC(=O)c2ccccc2-c2ccccc2)[C@@H](NC(=O)c2ccc(-c3ccccc3)cc2)c2cc(OCCCO)ccc2N1C(=O)c1ccc2ccccc2n1`: the composite Z-score is 0.367 (inactive).

As for `CCCC[C@@H](O)C1=C(COc2ccccc2)C[C@H]2C(=O)N(C)C(=O)[C@H]2[C@H]1CO`, the composite Z-score was -0.191 (inactive).

Regarding `COCCOC(=O)N1C(=O)[C@@]2(c3cc(C#Cc4ccc(OC)cc4)ccc31)[C@H](C(=O)Nc1nc3ccccc3s1)[C@H]1C(=O)O[C@H](c3ccccc3)[C@H](c3ccccc3)N1[C@@H]2c1ccc(O)cc1`, the composite Z-score is 0.364 (inactive).

On to `COC1OC[C@]2(C)[C@H]3C4=C(CN2C(=O)OC(C)(C)C)[C@H](C)C(CO)C(CO)C4CC[C@@H]13` (stereo partly drawn), for which the composite Z-score was 0.0112 (inactive).

Consider `COCCCNC(=O)[C@]1(CCS(=O)(=O)c2ccccc2)N=C(c2ccc(OCCCO)cc2)O[C@@H]1c1ccccc1N=[N+]=[N-]`, for which the composite Z-score is 0.778 (inactive).

With `CCCNC(=O)[C@@]1(c2ccc([N+](=O)[O-])cc2)CC(=O)N(C2CCCCC2)[C@@H]1c1ccc(CO)cc1`, the composite Z-score was 0.173 (inactive).

As for `[N-]=[N+]=NCc1ccccc1C[C@@]1(C(=O)N2CCOCC2)N=C(c2ccc(OCCCO)cc2)O[C@@H]1c1ccccc1`, the composite Z-score was 0.879 (inactive).

On to `NC(N)=NCCCn1cc(CNC(=O)[C@@H](N)Cc2ccccc2)nn1`, for which the composite Z-score was 0.79 (inactive).

Consider `COC(=O)[C@@]1(Cc2ccc(OC)cc2)[C@H]2c3cc(C(=O)N(C)C)n(CCO)c3C[C@H]2CN1C(=O)c1ccccc1`, for which the composite Z-score was 0.126 (inactive).

As for `COCCCNC(=O)[C@@]1(Cc2ccccc2CN=[N+]=[N-])N=C(c2ccc(OCCCO)cc2)O[C@H]1c1ccccc1`, the composite Z-score was 0.443 (inactive).

Consider `C=C[C@@H](OC)[C@H](OC(=O)Nc1ccc(SC)cc1)c1ccc(O)c(F)c1`, for which the composite Z-score is -0.584 (inactive).

Turning to `CCCCCCCCCCC(O)C1C=CC2C(=O)N(C)C(=O)C2N1Nc1ccc([N+](=O)[O-])cc1[N+](=O)[O-]` (stereo not drawn), the composite Z-score was 0.423 (inactive).

With `O=C(NCc1ccccc1)[C@@H]1c2ccccc2C(=O)N(Cc2ccccc2C(F)(F)F)[C@H]1c1ccc(CO)cc1`, the composite Z-score is -0.683 (inactive).

On to `COCCOC(=O)N1C(=O)[C@@]2(c3cc(C#CCCO)ccc31)[C@H](C(=O)Nc1nc3ccccc3s1)[C@H]1C(=O)O[C@H](c3ccccc3)[C@H](c3ccccc3)N1[C@@H]2c1ccccc1OCCO`, for which the composite Z-score was 0.0088 (inactive).

Take `COCCOC(=O)N1C(=O)[C@@]2(c3cc(C#CCC(C(=O)OC)C(=O)OC)ccc31)[C@H](C(=O)N1CCc3cc(OC)c(OC)cc3C1)[C@H]1C(=O)O[C@H](c3ccccc3)[C@H](c3ccccc3)N1[C@@H]2c1ccc(OCCO)cc1`: the composite Z-score is 0.654 (inactive).

On to `COc1ccc(CCNC(=O)[C@@]2(Sc3ccc(C)cc3)CC(=O)N(C3Cc4ccccc4C3)[C@@H]2c2ccc(CO)cc2)cc1`, for which the composite Z-score is -0.413 (inactive).

As to `CC1=C([C@H](O)CCc2ccccc2)[C@H](CO)[C@@H]2C(=O)N(C)C(=O)[C@@H]2C1`, the composite Z-score was -0.297 (inactive).

Take `COc1ccccc1CN1C(=O)c2ccccc2[C@@]2(Cc3ccccc3N(CC(F)(F)F)C2=O)[C@@H]1c1ccc(CO)cc1`: the composite Z-score is -0.137 (inactive).

In the case of `CC(C)(C)OC(=O)CC[C@]1(C(=O)NCc2ccccc2)N=C(c2ccc(OCCCO)cc2)O[C@H]1c1ccccc1CN=[N+]=[N-]`, the composite Z-score is -1 (inactive).

Turning to `O=C(NCC(F)(F)F)[C@@H]1c2ccccc2C(=O)N(Cc2ccc(OC(F)(F)F)cc2)[C@H]1c1ccc(CO)cc1`, the composite Z-score is -0.348 (inactive).

Take `COc1ccc([Si](C)(C)[C@H]2[C@H](CCn3cc([C@H](O)c4ccccc4)nn3)O[C@@]3(C(=O)N(Cc4ccc(N5C(=O)c6cccc7cccc5c67)cc4)c4ccccc43)[C@@H]2C)cc1`: the composite Z-score was 0.389 (inactive).

As to `CCCCCCc1nc(C2CC2)cc2c1[Si](C(C)C)(C(C)C)O[C@H]2c1ccccc1`, the composite Z-score is -0.228 (inactive).

As to `COc1cc2c(cc1OC)CN(C(=O)[C@@H]1[C@H]3C(=O)O[C@H](c4ccccc4)[C@H](c4ccccc4)N3[C@H](c3ccc(OCCO)cc3)[C@@]13C(=O)Nc1ccccc13)CC2`, the composite Z-score is 0.817 (inactive).

Consider `CCOC(=O)C[C@H]1[C@H](OC(=O)c2ccc(C(=O)c3ccccc3)cc2)[C@@H](NC(=O)Cc2ccc(OC)cc2)c2cc(OCCCO)ccc2N1C(=O)c1ccccc1`, for which the composite Z-score is 0.324 (inactive).

With `Cc1cc(C)c(C(O)C2C=CC3C(=O)NC(=O)C3N2Nc2ccc(Cl)cc2Cl)c(C)c1` (stereo not drawn), the composite Z-score is 0.234 (inactive).
